Shiga toxin inh: A qHTS for Small Molecule Inhibitors of Shiga Toxin. Vero cells, Shiga toxin protein synthesis inhibition reporter. inhibition, % at 38.7 µM. 9.2% of 290,000 active. AID 2315, 2010; in the data active = inhibition mostly above about 28%, no sharp cut-off; inactive = mostly below about 43%; also: 0% is about no effect
Pf growth 96h: Primary qHTS for delayed death inhibitors of the malarial parasite plastid, 96 hour incubation; P. falciparum luciferase reporter growth, 96 h; 6.9% of 320,000 active; AID 504834, 2011; Potency, µM (titrated, usually from 28.7 µM), for the others: top-dose activity change, negative = inhibition, usual class: inhibitors; also: potency is read from the fitted curve at half-maximal effect; % is scaled to controls: 0 for no effect and ±100 for the full control effect
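96 h incubation, 37 C, 5% CO2, of luciferase-reporter P. falciparum-infected RBCs (2% hematocrit, 0.05% parasitemia final) with test compounds; endpoint luminescence.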
AMA1-RON2 inh: qHTS for Inhibitors of AMA1-RON; Towards Development of Antimalarial Drug Lead: Primary Screen; Plasmodium falciparum AMA1 (3D7) - RON2 peptide interaction; AlphaScreen AMA1-biotinylated RON2 peptide binding; Potency, µM (doses to about 58.2 µM), for inactives: at the highest dose activity change, negative = inhibition, hits mostly inhibitors; 0.2% of 360,000 active;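 also: potency is read from the fitted curve at half-maximal effect; 0% = vehicle wells and -100% = peptide control; nearly all actives have a fitted effect of over 45% in size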
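AMA1 (3D7) with his tag at 25 nM final met compounds first, then biotinylated RON2 peptide at 25 nM; detection used donor plus acceptor beads, 10 µg/mL apiece, read by AlphaScreen after 30 min at room temperature.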
Pf growth 48h: Primary qHTS for delayed death inhibitors of the malarial parasite plastid, 48 hour incubation. 5.9% of 310,000 active. Potency, µM (top dose mostly 28.7 µM), for the others: top-dose activity change, negative = inhibition, most hits filed as inhibitors. AID 504832, 2011. P. falciparum luciferase growth in erythrocytes, 48 h; also: potency is read from the fitted curve at half-maximal effect; % is scaled to controls: 0 for no effect and ±100 for the full control effect
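Cell-based growth assay: transgenic P. falciparum expressing firefly luciferase, cultured in red cells within RPMI 1640 containing 0.5% w/v Albumax, 24 mM bicarbonate and gentamycin. A drop in luciferase activity indicates inhibition.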
HCV inh: qHTS Assay for Inhibitors of Hepatitis C Virus (HCV); Huh7.5.1 HCVcc-Cre infection, luciferase reporter, 44 h; Potency, µM (top dose mostly 41.8 µM), without a hit: at the top dose activity change, negative = inhibition, most hits filed as inhibitors; 3.4% of 340,000 active; AID 651820, 2012; also: potency is read from the fitted curve at half-maximal effect; % is scaled to controls: 0 for no effect and ±100 for the full control effect
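1,000 cells/well; 4 h culture; + compound; + HCVcc-Cre (~0.5 moi); 44 h; luciferase substrate, RT 15 min; read 15 sec.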
CHX counter: Cycloheximide Counterscreen for Small Molecule Inhibitors of Shiga Toxin. cell reporter, cycloheximide protein synthesis inhibition counterscreen. max response, %. 12% of 300,000 active; in the data active = max response mostly above about 13%, no sharp cut-off; inactive = mostly below about 14%; also: read at 38.3 µM for the half of the compounds with a filed dose; 0% is about no effect
Starred values were filed as active, the others as inactive; i = inactive; ? = inconclusive; . = not tested or not shown; [ ] = dose if it differs, or a comment. In the library only some 21% were active in any assay of this set; here they are far more common. Unless noted, calls follow the shape of the dose curve; as a rule, active = well fitted curve in the direction sought with a large enough effect; inconclusive = small, poorly fitted or top-dose-only effect, or another doubt; inactive = no such curve, though single readings can be large; an effect the other way counts as inactive or inconclusive.

SMILES	Shiga toxin inh	Pf growth 96h	AMA1-RON2 inh	Pf growth 48h	HCV inh	CHX counter
COc1ccc(COCC(O)CN(Cc2ccco2)Cc2ccccc2O)cc1 (stereo not drawn)	-11	4.7µM*	-5%	8.3µM*	15%	-1
COc1ccc(NC(=O)C2CC(=O)N/C(=N/N=C/c3ccccc3)S2)cc1 (stereo not drawn)	-5	11%	5%	5%	28%	0
COc1ccc(CN2CCN(C(=O)c3cccc4ccccc34)CC2)cc1OC	0	?	?	-8%	-10%	-4
COc1cc(/C=N/NC(=O)c2cn(-c3cccc(C)n3)cn2)ccc1O	11	13%	31%	-20%	?	4
CCN(CC)CCn1c(=N)n(CC(O)c2ccco2)c2ccccc21 (stereo not drawn)	-3	?	0%	?	-23%	-3
O=[N+]([O-])c1ccccc1/C=N/Nc1nc(N2CCCC2)nc(N2CCCC2)n1	-13	?	-14%	7%	-14%	8
C=CCN1C(=O)C2(NC(=O)c3ccccc3N2)c2ccccc21 (stereo not drawn)	-4	-16%	16%	5%	-12%	-4
CC(=O)c1ccc2noc(-c3ccc(Cl)cc3)c2c1	15	-2%	-13%	-7%	0%	-3
COc1ccc(Cl)cc1NC(=O)Nc1ccc(C(=O)N2CCOCC2)cc1	2	-18%	3%	-2%	?	2
CCCCCc1c(-c2ccc(F)cc2F)ncn1CCc1ccccc1OC	.	.	-24%	.	.	.
COc1c(C)cc(C(=O)C2CCCN(C(=O)c3cccc(-n4cccn4)c3)C2)cc1C (stereo not drawn)	19	i	-15%	4%	?	13*
CCOC(=O)c1ccc(N/C=C/C(=O)C(C)(C)C)cc1	90*	23%	?	60%	10%	50*
Cn1cc([N+](=O)[O-])c(C(=O)Nc2nc(-c3ccc(Cl)cc3)cs2)n1	-41	0%	-5%	41%	4µM*	17*
COc1ccc(-c2cc(C(=O)O)nc3ccc4ccccc4c23)cc1OC	41*	?	-8%	123%	16%	18*
O=C(Nc1ccc(F)cc1)C(c1cc2ccccc2o1)N1CCN(C(=O)c2ccco2)CC1 (stereo not drawn)	.	.	15%	.	.	.
COC(=O)[C@@]12C[C@@H](CC(=O)NCc3cccc(C(F)(F)F)c3)C(=O)N(CCc3ccc(OC)c(OC)c3)C1=CCC(C)(C)C2	.	.	-22%	.	.	.
COC(=O)C1CCN(C(=O)COC(=O)c2ccc(OC)c(S(=O)(=O)N3CCCc4ccccc43)c2)CC1	55*	-5%	0%	1%	15%	32*
COc1ccccc1/C=C/C=N\N1CCN(Cc2ccccc2Cl)CC1	6	19%	20µM*	?	?	3
COc1ccc(S(=O)(=O)N2CCN(c3ccccc3OC)CC2)cc1C(=O)N1CCCCC1	9	31%	-1%	-16%	-24%	-2
COc1cc(/C=N\NC(=O)c2cccc(Cl)c2)ccc1Oc1ccc([N+](=O)[O-])cn1	54*	2%	-1%	?	-37%	17*
NC(CCc1ccccc1)c1csc(NC(=O)NCC2CCCCC2)n1 (stereo not drawn)	.	.	47%	.	.	.
Cn1nccc1C(=O)Nc1ccc2c(c1)OCO2	107*	14%	-2%	129%	1%	28*
CCS(=O)(=O)N1Cc2ccccc2CC1C(=O)Nc1cccc(OC)c1 (stereo not drawn)	124*	?	12%	3%	22%	24*
COc1ccc(-c2ccc(C(=O)C3CC3)cc2)cc1	65*	200%	1%	-23%[0.00184 µM]	9%	16*
C=C1CC2C3C=C(C)C4=CC(=O)CCC4(C)C3CCC2(C)[C@@]1(OC(C)=O)C(C)=O (stereo partly drawn)	.	11µM*	.	?	.	.
SMILES	Shiga toxin inh	Pf growth 96h	AMA1-RON2 inh	Pf growth 48h	HCV inh	CHX counter
O=C(N[C@H]1CC[C@H](CCNC(=O)C2CC2)O[C@@H]1CO)c1ccccn1	.	.	16%	.	.	.
COc1cc(OC)cc(C(=O)N[C@H](C(=O)NC2=NCCS2)C(C)C)c1	.	.	-7%[11.6 µM]	.	?	.
O=[N+]([O-])c1ccccc1/C=N/Nc1nccnc1Cl	124*	237%	9%	92%	6%	50*
COc1cc(NC(=O)c2cc(C(C)C)on2)cc(OC)c1OC	-4	?	20%	.	-26%	-2
COc1cc(OC)c2ccc(=O)oc2c1C(CC(=O)N1CCCCC1)c1ccc2c(c1)OCO2 (stereo not drawn)	-4	.	.	.	.	11
Cc1ccc(NS(=O)(=O)c2cc(NC(=O)c3ccc4c(c3)NC(=O)CS4)ccc2C)c(C)c1	-6	?	15%	?	11µM*	-3
CCOC(=O)c1ccc(-c2ccc(C=O)o2)cc1	80*	i	-10%	264%	0%	48*
O=C(N/N=C\C=C\c1ccc([N+](=O)[O-])o1)c1cccs1	100*	?	48%	?	?	33*
NC(Cc1ccccc1)c1csc(Nc2nccc(C(F)(F)F)n2)n1 (stereo not drawn)	.	.	82%	.	.	.
CCOC(=O)c1cnc(SCCN2CCOCC2)nc1N	34	15%	23%	59%	6%	18*
Cc1cc(C(=O)NCC(c2ccco2)N(C)C)ccc1[N+](=O)[O-] (stereo not drawn)	-4	6%	2%	-5%	-1%	8.9*
CN(CC(=O)NCc1ccco1)S(=O)(=O)c1ccc(F)cc1	-16	15%	-1%	15%	-8%	2
COc1[nH]c2ccc(F)cc2c1C(=O)OCC1CCN(CCNS(C)(=O)=O)CC1	.	.	-1%	.	?	.
COc1cccc(NC(=O)c2ccc3nc(C)c(N(C)Cc4ccc(NC(C)=O)cc4)n3c2)c1	.	.	13%	.	.	.
CCOC1=C2[C@@H](CN(S(=O)(=O)c3ccc(C)cc3)[C@H]2c2cccs2)[C@H]2C(=O)N(c3ccccc3)C(=O)[C@H]2C1	.	.	4%	.	.	.
CCOc1ccc2nc(NC(=O)CN3C(=O)C4CCCCC4C3=O)sc2c1 (stereo not drawn)	.	37%	13%	37%	5%	.
CN=c1scc(-c2ccc(F)cc2)n1/N=C/c1ccc(O)c(O)c1	-10	?	-6%	-52%	2.2µM*	-10
COC(=O)Cc1nc(NC(=O)c2cccs2)sc1C	54*	104%	31%	81%	-2%	35*
COc1ccc(C2=NN(C(=O)CSc3nc4ccccc4s3)C(c3ccc(OC)cc3)C2)cc1 (stereo not drawn)	4	?	-8%[2.32 µM]	12µM*	-2%	-4

Screens from PubChem.
